In PubChem BioAssay AID720597 (Broad Institute, 2013):
Results with a measured potency or affinity are listed apart. Calls of active or inactive are those of the source.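 How the source made its calls: active means fitted half-maximal dose no more than twice the top valid tested dose, for compounds that lower signal; inconclusive means fit invalid, or curve flat with activity between -70 and -30; inactive means potency past limit, curve flat within ±30, or signal increasing.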

Each compound was assayed against NAD-dependent protein deacylase sirtuin-5, mitochondrial (Homo sapiens) (UniProt Q9NXA8) (assay: blockers of sirtuin-5 peptide desuccinylation – biochemical, fluorescence imaging, cherry-pick, set 6, dose response (AID 720597;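 further: lower AMC signal can also come from blocking the trypsin step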)). Details: Purified SirT5, succinyl-peptide-AMC/trypsin fluorescence; series mostly up to 15 µM.
Chain of NAD-dependent protein deacylase sirtuin-5, mitochondrial (Homo sapiens) (Q9NXA8 whole entry, looked up): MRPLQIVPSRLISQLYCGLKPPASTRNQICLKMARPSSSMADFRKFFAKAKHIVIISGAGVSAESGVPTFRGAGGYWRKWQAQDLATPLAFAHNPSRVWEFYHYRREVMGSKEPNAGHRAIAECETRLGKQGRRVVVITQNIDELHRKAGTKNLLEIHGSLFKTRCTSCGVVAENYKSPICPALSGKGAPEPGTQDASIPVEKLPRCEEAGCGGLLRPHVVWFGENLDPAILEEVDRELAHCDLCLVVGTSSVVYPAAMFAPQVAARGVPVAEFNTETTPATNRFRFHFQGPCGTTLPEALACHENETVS

outcome, inactive:
Cc1ccc(S(=O)(=O)N(C)C[C@@H]2OCCCC[C@@H](C)Oc3ccc(NS(=O)(=O)c4ccc(Cl)cc4)cc3C(=O)N([C@H](C)CO)C[C@H]2C)cc1
C[C@@H]1CCCCO[C@@H](CN(C)Cc2ccc(C(F)(F)F)cc2)[C@@H](C)CN([C@@H](C)CO)C(=O)c2cc(NS(=O)(=O)c3cccs3)ccc2O1
C[C@@H]1CCCCO[C@H](CN(C)C(=O)Nc2ccc(C(F)(F)F)cc2)[C@H](C)CN([C@H](C)CO)C(=O)c2cc(NS(=O)(=O)c3ccc(Cl)cc3)ccc2O1
C[C@@H]1CN([C@H](C)CO)S(=O)(=O)c2ccc(C#CC(C)(C)O)cc2O[C@@H]1CN(C)Cc1ccc(-c2ccccc2)cc1
COc1ccc(NC(=O)N(C)C[C@@H]2Oc3cc(C#CCC(C)C)ccc3S(=O)(=O)N([C@@H](C)CO)C[C@@H]2C)cc1
C[C@H]1CN([C@@H](C)CO)S(=O)(=O)c2ccc(/C=C/c3ccccc3)cc2O[C@@H]1CN(C)Cc1ccccc1
O=C(c1ccc2c(c1)OCO2)N1CC(=O)N2[C@H](CO)[C@H](c3ccc(C#CCC4CCCC4)cc3)[C@@H]2C1
OC[C@@H]1[C@H](c2ccccc2)C2(CN(Cc3nccs3)C2)N1Cc1cccnc1
C/C=C/c1ccc2c(c1)O[C@H](CN(C)Cc1cccc(F)c1)[C@H](C)CN([C@@H](C)CO)S2(=O)=O
